According to PubChem BioAssay (NCI):
The panel holds about 83,000 compounds, 20% with a hit somewhere; the sample as a whole holds those more often.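 Method: cells in 96-well plates; compound added at one concentration; 48 h incubation; percent growth measured; values under 10 scored active.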 Calls of active or inactive are those of the source.

What follows are molecules tested on LOX IMVI melanoma (assay: NCI-60 one-dose screen, 48 h (100 = growth as untreated, 0 = no growth, -100 = all killed)). Conditions: 10 µM unless noted.
For O=NN1CCCc2cccc(O)c21, the growth was 23.9% (inactive).
Fc1ccc2c(c1)c(-c1nc(-c3c[nH]c4ncccc34)cs1)cn2CCN1CCOCC1 was tested, and the growth was 56.7% (inactive).
CC(=O)Nc1nc2c(s1)CC[C@@]1(C)C2=CC[C@H]2[C@@H]3CC[C@H](O)[C@@]3(C)CC[C@@H]21 was tested, and the growth was 53.6% (inactive).
In the case of CCOC(=O)[C@@H](C)C[C@H](Cc1ccccc1)NC(=O)c1csc([C@@H](C[C@H](C(C)C)N(C)C(=O)[C@H](CCC(C)C)NC(=O)[C@H]2CCCCN2C)OC(C)=O)n1, the growth is reported as 15.2% (inactive).
In the case of c1cnc2[nH]cc(-c3csc(-c4cn(CCCCN5CCCCC5)c5ccccc45)n3)c2c1, the growth is reported as 84.2% (inactive).
With C=C1C[C@](OC)([C@H](O)C(=O)N[C@@H](OC)[C@@H]2C[C@@H](O)C(C)(C)[C@@H](C[C@@H](COC)OC)O2)O[C@H](C)[C@@H]1C the growth was -81.8% (active).
O=C(Nc1ccc(O)cc1)C(Cl)(Cl)Cl was tested, and the growth was 106% (inactive).
For CCCCN1CCCC[C@@H]1C(=O)N[C@H](C(=O)N(C)[C@H](C[C@@H](OC(C)=O)c1nc(C(=O)NC2CCC(C(=O)OC)CC2)cs1)C(C)C)C(C)C (stereo not given in full), the growth was 35.6% (inactive).
For Cn1cc(-c2csc(-c3cn(CCCCN4CCCCC4)c4ccc(F)cc34)n2)c2cccnc21, the growth was 75.9% (inactive).
With CC1=C(CN)C2=C(C)C3(CC3)[C@@](C)(O)C(=O)C2=C1 the growth was 91.6% (inactive).
Cn1cc(-c2csc(-c3cn(CCN4CCOCC4)c4ccc(F)cc34)n2)c2cccnc21 was tested, and the growth was 27.9% (inactive).
For Brc1ccc2c(c1)c(-c1nc(-c3c[nH]c4ncccc34)cs1)cn2CCN1CCOCC1, the growth was 66.7% (inactive).
With COC(=O)[C@@H](C)C[C@H](Cc1ccccc1)NC(=O)c1csc([C@@H](C[C@H](C(C)C)N(C)C(=O)[C@@H](NC(=O)[C@H]2CCCCN2C)C2CCCCC2)OC(C)=O)n1 the growth was 12.5% (inactive).
In the case of CC(=O)OC1CCC2(C)C(CCC3C2CC(=O)C2(C)C3CC(Sc3ccc(N(CCCl)CCCl)cc3)C2C(C)=O)C1 (stereo not given), the growth is reported as 55.1% (inactive).
COc1ccc(S(=O)(=O)N(Cc2ccc3c(c2)C=CC(C)(C)O3)c2ccccc2)cc1OC was tested, and the growth was 74.2% (inactive).
In the case of CC[C@H](C)[C@H](NC(=O)[C@H]1CCCCN1C)C(=O)N(C)[C@H](CC(=O)c1nc(C(=O)N[C@@H](Cc2ccccc2)C[C@H](C)C(=O)O)cs1)C(C)C, the growth is reported as 47.2% (inactive).
With COC(=O)[C@@H](C)C[C@H](Cc1ccccc1)NC(=O)c1csc([C@@H](C[C@H](C(C)C)N(C)C(=O)[C@@H](NC(=O)C23CC(NC(C)=O)(C2)C3)C2CC2)OC(C)=O)n1 the growth was 31.7% (inactive).
For C[n+]1c(/C=C/c2ccc(N(CCCl)CCCl)cc2)sc2ccccc21, the growth was 36.6% (inactive).
With CC[C@H](C)[C@H](NC(=O)NC(C)(C)C)C(=O)N(C)[C@H](C[C@@H](OC(C)=O)c1nc(C(=O)N[C@@H](Cc2ccccc2)C[C@H](C)C(=O)OC)cs1)C(C)C the growth was 16% (inactive).
CCCCCCCC[N+](C)(CCCCCCCC)CCCCCCCC was tested, and the growth was -74.7% (active).
For CC[C@H](C)[C@H](NC(=O)C12CC(NC(C)=O)(C1)C2)C(=O)N(C)[C@H](C[C@@H](OC(C)=O)c1nc(C(=O)N[C@@H](Cc2ccccc2)C[C@H](C)C(=O)OC)cs1)C(C)C, the growth was 16.5% (inactive).
In the case of CCn1cnc2c(Nc3cccc(Cl)c3)nc(N[C@@H]3CCCC[C@@H]3N)nc21, the growth is reported as -8.41% (active).
For O=C(O)C1C(C(=O)O)C2(Cl)C(Cl)=C(Cl)C1(Cl)C2(Cl)Cl.[Hg] (stereo not given), the growth was 85.2% (inactive).
CC[C@H](C)[C@H](NC(=O)[C@H]1CCCCN1C)C(=O)N(C)[C@H](C[C@@H](OC(C)=O)c1nc(C(=O)N[C@@H](Cc2ccccc2)C[C@H](C)C(=O)OC)cs1)C(C)C was tested, and the growth was 8.61% (active).
CN1C(=O)C(=Cc2cn(CCCCCCn3c4ccccc4c(=O)c4ccccc43)c3ccccc23)C(=O)N(C)C1=O was tested, and the growth was 93% (inactive).
With CC(C)(C)C(=O)OCOP(=O)(OCOC(=O)C(C)(C)C)C1CCCN(O)C1=O (stereo not given) the growth was 17.6% (inactive).
With COC(=O)[C@@H](C)C[C@H](Cc1ccc2ccccc2c1)NC(=O)c1csc([C@@H](C[C@H](C(C)C)N(C)C(=O)[C@@H](NC(=O)[C@H]2CCCCN2C)C(C)C)OC(C)=O)n1 the growth was 28.3% (inactive).
With C=C1C(=O)O[C@H]2[C@H]1CC/C(COC(=O)C(=O)c1cn(Cc3ccccc3)c3ccccc13)=C\CC[C@@]1(C)O[C@@H]21 the growth was -93.3% (active).
For CN(CCCCN(C)CCOS(C)(=O)=O)CCOS(C)(=O)=O, the growth was 58% (inactive).
In the case of NC(=O)CNc1ccc([As]=[As]c2ccc(NCC(N)=O)cc2)cc1 (stereo not given), the growth is reported as 26.2% (inactive).
